Results on eight molecules are retold here after PubChem BioAssay (NCI).

Common to all, as to experiment: NCI-60 one-dose screen, 48 h (100 = growth as untreated, 0 = no growth, -100 = all killed)
One assay relates to NCI-H23 lung. The settings on record: 10 µM unless noted.
Another assay has as its system NCI-H226 lung. The settings on record: 10 µM unless noted.
The subject of the next assay is NCI-H322M lung. The settings on record: 10 µM unless noted.
Another assay relates to HOP-62 NSCLC. The settings on record: 10 µM unless noted.
The test system of a further assay is NCI-H460 lung. The settings on record: 10 µM unless noted.
For the next assay, the system named is HOP-92 NSCLC. To be noted: 10 µM unless noted.
The next assay deals with NCI-H522 lung. To be noted: 10 µM unless noted.
The subject of the next assay is A549/ATCC NSCLC. To be noted: 10 µM unless noted.
Another assay relates to 786-0 renal. To be noted: 10 µM unless noted.
A further assay concerns COLO 205 colon. The settings on record: 10 µM unless noted.
For the next assay, the system named is DU-145 prostate. To be noted: 10 µM unless noted.
The subject of another assay is K-562 leukemia. To be noted: 10 µM unless noted.
The subject of a further assay is MALME-3M melanoma. The settings on record: 10 µM unless noted.
The subject of the next assay is MDA-MB-231 breast. To be noted: 10 µM unless noted.
The subject of the next assay is RXF 393 renal. To be noted: 10 µM unless noted.
The test system of another assay is SF-268 CNS. To be noted: 10 µM unless noted.
The next assay relates to SF-295 CNS. The settings on record: 10 µM unless noted.
The test system of the next assay is SF-539 CNS. To be noted: 10 µM unless noted.
Another assay deals with UACC-257 melanoma. To be noted: 10 µM.
The test system of the next assay is M14 melanoma. To be noted: 10 µM unless noted.

The panel holds about 83,000 compounds, 20% with a hit somewhere; the sample as a whole holds those more often.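 Single-dose data. Exposure time 48 hours. Values below 10 considered active.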 Values without a mark were called inactive. Calls of active or inactive are those of the source.

Consider `CS(=O)c1nccc(-c2c(-c3ccc(F)c(OCc4ccccc4)c3)nc3sccn23)n1` (stereo not given), for which the growth in the assay with NCI-H23 lung is 88.2%; in the assay on NCI-H226 lung, 96.3%; with NCI-H322M lung, 73.1%; with HOP-62 NSCLC, 103%; in the assay on NCI-H460 lung, 19.1%; in the assay on HOP-92 NSCLC it was 51.8%. Also, the growth with NCI-H522 lung is 31.6%; in the assay on A549/ATCC NSCLC it was 100%; in the assay with 786-0 renal, 99.1%; with COLO 205 colon, 106%; with DU-145 prostate, 4.02% (active); in the assay with K-562 leukemia, 17.8%. The growth in the assay on MALME-3M melanoma is 91.7%; in the assay on MDA-MB-231 breast, 93.8%; in the assay with RXF 393 renal it was 96.6%; in the assay on SF-268 CNS, 105%; in the assay with SF-295 CNS it was 101%; with SF-539 CNS, 94.6%. Moreover, the values for the growth with UACC-257 melanoma and in the assay with M14 melanoma were 19.8% and 96.5%, respectively.

With `CC(C)c1nn(-c2ccccc2)c(N2CCCCC2)c1/C=N/NC(N)=S`, the growth with NCI-H23 lung is 90.9%; in the assay on NCI-H226 lung, 88.2%; in the assay with NCI-H322M lung it was 82.3%; in the assay on HOP-62 NSCLC, 101%; with NCI-H460 lung, 96.5%; in the assay with HOP-92 NSCLC, 64.6%. Also, the growth was 86.1% in the assay on NCI-H522 lung; 79.2% with A549/ATCC NSCLC; 101% with 786-0 renal; 97% in the assay on COLO 205 colon; 95.3% with DU-145 prostate; 82.9% with K-562 leukemia. The growth in the assay with MALME-3M melanoma is 104%; with MDA-MB-231 breast it was 107%; with RXF 393 renal, 75.5%; in the assay with SF-268 CNS, 88%; in the assay with SF-295 CNS it was 77.6%; with SF-539 CNS, 88.7%. For the same molecule, the growth with UACC-257 melanoma is 106%; in the assay on M14 melanoma, 113%.

Turning to `COc1ccc(NC2=C(Cl)C(=O)C(C)=C(C)C2=O)cc1`, the growth is 83.7% with NCI-H23 lung; 99% in the assay on NCI-H226 lung; 100% in the assay with NCI-H322M lung; 95.6% in the assay with HOP-62 NSCLC; 97.3% with NCI-H460 lung; -2.54% (active) with HOP-92 NSCLC. Also, the growth in the assay with NCI-H522 lung was 85.6%; with A549/ATCC NSCLC it was 98.3%; in the assay with 786-0 renal it was 113%; with COLO 205 colon, 109%; in the assay on DU-145 prostate, 106%; in the assay on K-562 leukemia it was 5.78% (active). Also, the growth in the assay on MALME-3M melanoma is 99.8%; with MDA-MB-231 breast, -15.1% (active); in the assay on RXF 393 renal, 100%; in the assay with SF-268 CNS, 96%; in the assay with SF-295 CNS, 100%; in the assay with SF-539 CNS it was 103%. Besides, the growth in the assay on UACC-257 melanoma is 85.5%; with M14 melanoma it was 95.5%.

Take `CCN1C(=O)N(CC)C2SC(N/N=C/c3ccc(OC)cc3)=NC21` (stereo not given): the growth in the assay with NCI-H23 lung was 24.6%; in the assay with NCI-H226 lung it was 51.2%; with NCI-H322M lung it was 42.1%; in the assay on HOP-62 NSCLC it was 48%; with NCI-H460 lung, 2.55% (active); with HOP-92 NSCLC, 36.4%. The growth is 17.1% in the assay with NCI-H522 lung; 23.9% in the assay with A549/ATCC NSCLC; 19.6% in the assay with 786-0 renal; 2.66% (active) with COLO 205 colon; 11.2% in the assay with DU-145 prostate; 15.7% in the assay on K-562 leukemia. For the same molecule, the growth in the assay with MALME-3M melanoma is 45.8%; with MDA-MB-231 breast it was 23.4%; in the assay with RXF 393 renal, 19.6%; with SF-268 CNS, 49.7%; in the assay with SF-295 CNS, 8.27% (active); in the assay on SF-539 CNS, -8.3% (active). Moreover, the figures for the growth with UACC-257 melanoma and in the assay with M14 melanoma were 80.4% and 3.93% (active), respectively.

Turning to `Nc1ccc(-c2nnc(SCc3ccc(O)c4ncccc34)n2-c2ccccc2)cc1`, the growth with NCI-H23 lung is 13.2%; in the assay on NCI-H226 lung, 44%; in the assay on NCI-H322M lung it was 23.7%; in the assay with HOP-62 NSCLC, 17%; in the assay with NCI-H460 lung it was 5.71% (active); with HOP-92 NSCLC it was -21% (active). The growth with NCI-H522 lung is 17.5%; with A549/ATCC NSCLC it was 14.1%; in the assay with 786-0 renal it was 19.9%; in the assay with COLO 205 colon it was 4.41% (active); with DU-145 prostate, 24.1%; with K-562 leukemia, 15.9%. Moreover, the growth in the assay with MALME-3M melanoma is 5.24% (active); in the assay with MDA-MB-231 breast, 17%; in the assay on RXF 393 renal, 13.5%; in the assay on SF-268 CNS it was 23.3%; in the assay with SF-295 CNS, 0.907% (active); in the assay with SF-539 CNS it was 10.5%. Moreover, the growth with UACC-257 melanoma is 3.16% (active); with M14 melanoma, 14.9%.

Turning to `O=C1Nc2ccc(Cl)cc2/C1=C/c1ccc(OCc2ccc(Br)cc2F)cc1`, the growth was 98.6% in the assay with NCI-H23 lung; 73.5% in the assay with NCI-H226 lung; 99.6% with NCI-H322M lung; 101% in the assay on HOP-62 NSCLC; 103% in the assay with NCI-H460 lung; 95% with HOP-92 NSCLC. The growth in the assay with NCI-H522 lung was 100%; in the assay with A549/ATCC NSCLC, 102%; in the assay with 786-0 renal, 102%; with COLO 205 colon it was 103%; with DU-145 prostate, 101%; with K-562 leukemia, 91.2%. For the same molecule, the growth with MALME-3M melanoma was 100%; in the assay on MDA-MB-231 breast, 94.7%; with RXF 393 renal, 85.3%; in the assay on SF-268 CNS it was 98.5%; with SF-295 CNS it was 103%; with SF-539 CNS, 99.4%. For the same molecule, the growth is 101% in the assay on UACC-257 melanoma and 90.1% with M14 melanoma.

For `CC1(COc2ccc3ncc(C#Cc4cncc(C(=O)Nc5cc(C(C)(C)C)on5)c4)n3n2)COC1`, the growth with NCI-H23 lung is 28.7%; in the assay on NCI-H226 lung, 18.8%; in the assay on NCI-H322M lung, 60.4%; in the assay with HOP-62 NSCLC it was 29.1%; with NCI-H460 lung, 23.3%; in the assay on HOP-92 NSCLC, -22.6% (active). The growth in the assay on NCI-H522 lung is 56.9%; in the assay with A549/ATCC NSCLC, 47.2%; in the assay on 786-0 renal, 52.3%; in the assay with COLO 205 colon, 61.9%; with DU-145 prostate, 53.5%; in the assay on K-562 leukemia it was 16.2%. Moreover, the growth was 30.2% with MALME-3M melanoma; 30.7% with MDA-MB-231 breast; -2.4% (active) with RXF 393 renal; 53.9% in the assay on SF-268 CNS; 22.6% with SF-295 CNS; 20.2% in the assay with SF-539 CNS. In addition, the growth with UACC-257 melanoma was 79.9%; with M14 melanoma, 28.7%.

Take `COc1ccc(Cn2cc3c(c2-c2cc(OC)c(OC)c(OC)c2)CCCc2cnoc2-3)cc1`: the growth in the assay with NCI-H23 lung was 32.5%; with NCI-H226 lung, 53.6%; in the assay on NCI-H322M lung it was 39.6%; in the assay with HOP-62 NSCLC, 43.2%; in the assay with NCI-H460 lung, 7.42% (active); with HOP-92 NSCLC, 50.6%. The growth with NCI-H522 lung was 10.4%; in the assay with A549/ATCC NSCLC, 33.6%; with 786-0 renal, 37.1%; in the assay on COLO 205 colon, -0.67% (active); with DU-145 prostate, 17.4%; in the assay on K-562 leukemia, 10.2%. The growth in the assay with MALME-3M melanoma is 57.5%; in the assay with MDA-MB-231 breast, 32.4%; in the assay on RXF 393 renal, -2.75% (active); in the assay on SF-268 CNS it was 57.7%; in the assay with SF-295 CNS, 5.29% (active); with SF-539 CNS, 2.82% (active). Further, the growth with UACC-257 melanoma was 81.5%; in the assay with M14 melanoma it was 2.98% (active).
